Source: PubChem BioAssay (National Center for Advancing Translational Sciences (NCATS))
Only some compounds are listed: those with a hit (about 6.1% of all), similar ones and a draw of the others.
DRD3 antagonist: blocks the human D3 dopamine receptor; AID 652054; actives 2.5% (n = 360,000); D3R cells, DiscoveRx beta-arrestin luminescence, antagonist mode; active compounds read low; max response, negative = inhibition, %; in the data active means max response below about -50%; inconclusive means no clear call, values can overlap the other calls; further: on the % scale 0 is the no-effect control and ±100 the full control effect
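Cells plated overnight at 1500 cells/well, then exposed to library compounds with dopamine controls for 90 minutes at 37 degrees C. DiscoveRx reagent added for 30–60 minutes at room temperature; luminescence read, quantitative HTS format.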
D3 ag: agonists of human D3 dopamine receptor; P35462; AID 652048; max activation, %; actives 0.58% (n = 410,000); D3R DiscoveRx beta-arrestin cells, luminescence, 90 min; in the data active means max activation above about 30%; further: 0% is about no effect
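Agonist-mode cell screen: cells plated at 1500/well and incubated overnight at 37 °C, then exposed to library compounds for 90 min at 37 °C. Detection reagent was added for 30–60 min at room temperature, and luminescence was read.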
D1 PAM: enhances dopamine response at the human D1 receptor | HEK293 TREx D1 cells, calcium flux, dopamine EC20 potentiation | actives 0.036% (n = 360,000) | P21728 | AID 504651 | potentiation, % at 10 µM; in the data active means potentiation above about 30%; further: 0% is about no effect
Target sequence (P21728 whole entry, looked up): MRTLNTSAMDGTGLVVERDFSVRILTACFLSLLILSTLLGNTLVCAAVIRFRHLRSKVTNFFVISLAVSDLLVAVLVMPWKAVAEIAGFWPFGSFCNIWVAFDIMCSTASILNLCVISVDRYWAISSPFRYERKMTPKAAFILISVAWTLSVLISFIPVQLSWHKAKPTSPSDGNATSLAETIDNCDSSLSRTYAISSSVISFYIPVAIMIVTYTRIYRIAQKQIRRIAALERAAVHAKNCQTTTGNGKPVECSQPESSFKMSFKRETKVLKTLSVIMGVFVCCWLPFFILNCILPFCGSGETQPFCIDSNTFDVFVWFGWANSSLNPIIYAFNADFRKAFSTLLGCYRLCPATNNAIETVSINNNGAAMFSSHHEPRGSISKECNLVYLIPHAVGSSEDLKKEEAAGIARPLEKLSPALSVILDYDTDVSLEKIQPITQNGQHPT
D1 agonist: activates the human D1 dopamine receptor. P21728. HEK293 T-REx D1 cells, calcium flux, agonist mode. activation, % at 2 µM. actives 1% (n = 360,000). AID 504660; in the data active means activation above about 30%; further: 0% is about no effect
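Inducible HEK293 T-REx D1 cells, force-coupled to calcium signalling, were plated at 4000 cells/well with tetracycline and held overnight at 30 C. After no-wash calcium dye loading, compound-evoked calcium rise over 180 s flagged agonists.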
D1 antag: blocks dopamine activation of the human D1 receptor. P21728. actives 3.2% (n = 360,000). HEK293 TREx D1 cells, calcium flux, dopamine EC80; active compounds read low. activity change, negative = inhibition, % at 10 µM; in the data active means activity change below about -30%; further: on the % scale 0 is the no-effect control and ±100 the full control effect
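Cells carrying a force-coupled, tetracycline-inducible human D1 receptor report calcium flux. Each well gets a 10 s baseline, compound with 180 s monitoring, then an EC80 dopamine stimulus with a second 180 s kinetic read.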
Active calls of the source: *; ? = inconclusive; · = not tested or not shown.

SMILES | DRD3 antagonist | D3 ag | D1 PAM | D1 agonist | D1 antag
Cc1cc(C)n(-c2ccc(C(=O)Nc3cc(S(=O)(=O)N(C)C)ccc3Cl)cc2)n1 | 12.0 | 16.2 | -5.5 | 3.7 | -30.3*
COc1ccc2c3n(nc2c1)CCN=C3c1cc(Cl)c(N)c(Cl)c1 | 64.9 | 18.2 | -8.0 | 1.8 | -35.5*
CN(C)C=Nc1ccccc1C1C=NNC1=O (centres undefined) | · | · | -4.8 | 1.2 | -34.3*
O=C(CCCc1ccccc1)Nc1ccnn1C1CCN(Cc2ccccc2F)CC1 | -15.5 | -2.3 | -0.2 | 5.3 | 9.8
O=Nc1c(O)n(Cc2cccc(C(F)(F)F)c2)c2ccccc12 | 0.0 | 7.8 | 23.0 | 68.9* | 51.9
COc1cc(NC(C)CCCN)c2ncccc2c1Oc1ccccc1 (centres undefined) | -56.2* | 6.7 | -2.8 | 9.5 | 9.6
COC(=O)c1cc2c(cc1NC(=O)c1cnn(-c3ccc(C)cc3)c1-n1cccc1)OCO2 | · | -3.0 | -0.7 | -1.3 | -2.5
COc1cc(/C=C2\CCCc3c2nc2ccccc2c3C(=O)O)cc([N+](=O)[O-])c1O | -100.3* | -30.2 | · | 1.7 | -3.6
COc1ccccc1CN1CC(C(=O)N(C)Cc2ccc(C)o2)CCC1=O (centres undefined) | 0.2 | -3.0 | 1.8 | 2.0 | -5.9
C=CCc1ccccc1OCCSc1nc(-c2cccs2)nc2cc(=O)[nH]n12 | · | 5.3 | 0.1 | 1.9 | -28.9
Cc1cc(C)n(-c2ccc(C(=O)Nc3cccnc3Cl)cc2)n1 | 7.7 | 1.5 | -12.5 | 5.0 | -41.4*
CCOC(=O)C(C)On1c(-c2ccc(Cl)cc2)nc2ccc([N+](=O)[O-])cc21 (centres undefined) | 38.5 | 4.9 | -9.7 | 6.5 | -39.5*
CCn1c(NCc2c[nH]c3ccccc23)nc2ccccc21 | 9.8 | 8.7 | · | · | ·
Cc1ccc(NC(=O)Cn2c(=O)n(CCc3ccccc3)c(=O)c3c4c(sc32)CCCC4)c(C)c1 | · | 4.2 | 1.9 | -0.6 | -14.0
CN(C)CCCNc1cc(C(C)(C)C)nc2c(-c3ccccc3)cnn12 | 0.0 | -14.6 | -2.0 | 58.2* | -12.1
CC(C(=O)N(C)C1CCS(=O)(=O)C1)N1C(=O)/C(=C/c2ccc(F)cc2)SC1=S (centres undefined) | -10.4 | -0.2 | -4.6 | 11.7 | -41.6*
OCCNc1nc(N2CCCCC2)nc2ccccc12 | -8.5 | -6.9 | -5.0 | 0.8 | -17.4
Cc1ccc2nc(N3CCN(C(=O)c4ccccc4F)CC3)c(C#N)cc2c1 | -0.3 | 11.2 | · | · | ·
COc1cccc(-n2nc(C#N)c(Cl)cc2=O)c1 | -87.0* | -14.1 | -2.6 | 4.9 | -31.9*
CSCC[C@@H](C(=O)NCCCCCCCCCCC(=O)N1CCNCC1)n1cc(CCO)nn1 | -28.1 | 7.3 | -8.6 | 1.8 | -35.6*
COc1ccc(S(=O)(=O)Nc2ccc3oc4c(c3c2)C(=O)CC(C)(C)C4)cc1 | · | -3.2 | 1.8 | 10.0 | 12.3
O=C(NCCCN1CCN(c2ccc(F)cc2)CC1)NC12CC3CC(CC(C3)C1)C2 | -81.8* | -0.7 | -8.4 | 13.8 | 0.8
O=C(Cc1cccs1)N1CCN(c2nc(-c3ccc(Cl)cc3)cs2)CC1 | 53.2 | 36.5* | -1.1 | 2.6 | 1.9
O=C(NCCC1=CCCCC1)C1CCN(C(=O)N2CCOc3ccccc32)CC1 | · | 2.4 | 0.1 | 0.8 | -2.3
O=C(NCCN1CCNC1=O)c1ccc2sc([C@@H]3O[C@H](CO)[C@H](O)[C@H](O)[C@H]3O)nc2c1 | 4.4 | 0.7 | · | · | ·
Cc1cc(C)cc(NC(=O)C2CCCN(S(=O)(=O)c3cccc4nsnc34)C2)c1 (centres undefined) | · | -15.2 | -1.8 | 8.5 | -9.5
Cc1ccc(NC(=S)N/N=C/c2cccn2Cc2ccccc2F)cc1 | -53.4* | 8.0 | -6.0 | 4.8 | -20.4
COc1ccc(-c2ccc(CN3C(C(C)C)C(=O)N(Cc4cn(CCC5OCCO5)nn4)CCS3(=O)=O)cc2)cc1 (centres undefined) | 4.5 | 0.4 | · | · | ·
CC1=NN(c2ccccc2)C(=O)/C1=C/N(C)C | 7.8 | 0.1 | -1.1 | 0.2 | -13.0
